# Source: the supplement of paper PMC13380429
# Values without a mark were called inactive.
# Tested on: Vero E6 infected with SARS-CoV-2
# Assay: inhibition of SARS-CoV-2 cytopathic effect; higher = more antiviral protection, active = above 15
# Settings: 48 h
Compound,inhibition of SARS-CoV-2 cytopathic effect (1 nM) [%],inhibition of SARS-CoV-2 cytopathic effect (8.33 nM) [%],inhibition of SARS-CoV-2 cytopathic effect (100 nM) [%],inhibition of SARS-CoV-2 cytopathic effect (833.33 nM) [%],inhibition of SARS-CoV-2 cytopathic effect (10000 nM)
C[C@H](NC(=O)Cc1cc(F)cc(F)c1)C(=O)N[C@@H]1C(=O)N(C)c2ccccc2-c2ccccc21,-2.68,-3.21,-6.27,-7.86,-8.97%
N#Cc1cc(CN2CCC(Nc3ncnc4sc(Cl)cc34)CC2)ccc1F,6.81,8.07,7.98,1.59,0.56%
O=[N+]([O-])c1ncc[nH]1 [azomycin-(2-nitroimidazole)],1.8,1.77,0.86,2.21,-0.1%
COc1ccc(Cc2nccc3cc(OC)c(OC)cc23)cc1OC [papaverine],-0.41,0.26,-3.04,-2.94,-1.53%
CON(C)C(=O)N1N=C(c2cc(F)ccc2F)S[C@@]1(CCCN)c1ccccc1 [filanesib],-0.78,-1.05,-1.91,-0.01,-2.39%
Cn1cc(-c2cnn3c(N)c(Br)c([C@@H]4CCCNC4)nc23)cn1,0.61,0.92,2.32,2.1,0.48%
CCCCCCCCCCC[C@@H](C[C@@H]1OC(=O)[C@H]1CCCCCC)OC(=O)[C@H](CC(C)C)NC=O [orlistat],1.59,3.04,0.9,2.31,1.43%
Nc1nc(F)nc2c1ncn2[C@@H]1O[C@H](CO)[C@@H](O)[C@@H]1O [fludarabine],-1.26,-3.11,-2.43,1.66,-0.43%
CN(c1ccccc1CNc1nc(Nc2ccc3c(c2)CC(=O)N3)ncc1C(F)(F)F)S(C)(=O)=O,-0.17,-0.35,-2.19,-5.19,-15.4%
CC[N+](CC)(CC)CCOc1ccc(/C=C/c2ccccc2)cc1,-0.65,1.39,2.2,1.89,7.99%
CCCCC(=O)O[C@H]1CC[C@H]2[C@@H]3CCc4cc(O)ccc4[C@H]3CC[C@]12C,-0.93,0.74,-1.48,-1.92,-0.83%
Cc1ccc(S(=O)(=O)/C=C/C#N)cc1,0.18,-2.24,0.01,4.59,18.8% (active)
CCOc1cc([C@@H](CS(C)(=O)=O)N2C(=O)c3cccc(NC(C)=O)c3C2=O)ccc1OC [apremilast],2.28,-0.67,1.6,-0.47,-2.14%
CCCCc1nn(-c2ccccc2C(F)(F)F)c(=O)n1Cc1ccc(-c2ccccc2S(=O)(=O)NC(=O)c2sccc2C)cc1,0.19,-0.03,2.56,-2.77,-1.65%
C[C@H](Nc1ncnc2[nH]cnc12)c1cc2ccc(F)cc2nc1-c1ccccn1,0.375,4.37,4.2,1.33,-3.42%
CSc1ccc2c(c1)[C@H](N1CCN(C)CC1)Cc1ccccc1S2 (racemic) [metitepine],0.91,0.58,-0.78,-2.3,16.2% (active)
CNS(=O)(=O)Nc1nccc(Cc2c(C)c3ccc(Oc4ncccn4)cc3oc2=O)c1F,-0.25,-3.18,-10.4,-17.5,-15.7%
CN(C)CCOC(=O)C(c1ccccc1)C1(O)CCCC1 (stereo not given) [cyclopentolate],-1.73,1.59,-2.5,-0.18,-1.17%
COc1cc(C)c(/C=C/C(C)=C/C=C/C(C)=C/C(=O)O)c(C)c1C [acitretin],0.15,-1.89,0.02,-0.64,-0.58%
O=C(/C=C/c1ccc2ccccc2n1)c1ccncc1,-4.3,-0.71,-2.06,-1.46,-3.51%

Compound,inhibition of SARS-CoV-2 cytopathic effect (1 nM) [%],inhibition of SARS-CoV-2 cytopathic effect (8.33 nM) [%],inhibition of SARS-CoV-2 cytopathic effect (100 nM) [%],inhibition of SARS-CoV-2 cytopathic effect (833.33 nM) [%],inhibition of SARS-CoV-2 cytopathic effect (10000 nM)
C[N+](C)(C)[C@@H](Cc1c[nH]c(=S)[nH]1)C(=O)O [L-ergothioneine],1.26,-1.22,2.33,2.82,0.9%
O=C(O)[C@@H](S)[C@@H](S)C(=O)O [dimercaptosuccinic-acid],0.73,-1.78,-1.78,-1.02,-2.75%
CC(C)Nc1cc(-c2c[nH]c(C(=O)N[C@H](CO)c3cccc(Cl)c3)c2)c(Cl)cn1,-2.18,0.33,-2.23,-5.21,-6.01%
C[C@@H](O[C@H]1OCCN(Cc2n[nH]c(=O)[nH]2)[C@H]1c1ccc(F)cc1)c1cc(C(F)(F)F)cc(C(F)(F)F)c1 [aprepitant],-2.6,-2.93,-3.21,-4.32,-6.5%
CC1COc2c(N3CCN(C)CC3)c(F)cc3c(=O)c(C(=O)O)cn1c23 (stereo not given) [ofloxacin],1.97,0.365,0.065,-0.975,1.25%
N#Cc1ccncn1 [4-pyrimidinecarbonitrile],3.43,1.7,4.16,0.49,-3.8%
CCOC(=O)c1c(O)nc2cccc3c2c1-c1ccccc1C3=O,0.21,0.57,5.31,4.72,4.09%
CN1CCC(Nc2ncc3ncnc(Nc4ccc(F)c(Cl)c4)c3n2)CC1,0.68,1.23,-4.55,-7.55,-2.79%
c1ccc(Oc2nc(NC3CCCCC3)c3[nH]cnc3n2)cc1,0.79,-0.47,-1.37,-1.49,-6.42%
COc1ccc(-n2[nH]c3c4c(ncc3c2=O)CCCCC4)cc1,0.69,0.11,-0.83,1.15,-1.86%
COc1cc(/C=C/C(=O)CC(=O)/C=C/c2ccc(O)c(OC)c2)ccc1O [curcumin],-1.79,-0.65,1.73,4.68,23.4% (active)
COc1cc(OC)c2c(=O)[nH]c(-c3cc(C)c(OCCO)c(C)c3)nc2c1 [apabetalone],-0.27,0.93,2.32,-1.57,-0.84%
CN1CCN(c2c(F)cc3c(=O)c(C(=O)O)cn4c3c2SCC4)CC1 [rufloxacin],0.11,-1.78,0.94,1.64,-3.47%
CCCCCCCCCCCCOS(=O)(=O)O [dodecyl-sulfate],-0.285,1.83,1.98,0.175,0.47%
OC[C@H]1O[C@@H](n2cnc3c(NC4CCCC4)ncnc32)[C@H](O)[C@@H]1O [N6-cyclopentyladenosine],0.37,0.93,1.63,4.59,1.5%
CN(c1ccc(NC(=O)Nc2ccccc2)cc1)S(=O)(=O)c1cnn(-c2ccc(F)cc2)c1,2.37,2.39,0.06,-1.77,0.18%
CCCOC(C(=O)OC1CCN(C)CC1)(c1ccccc1)c1ccccc1 [propiverine],0.57,1.63,0.85,-0.19,1.89%
C=CC[C@@H]1/C=C(\C)C[C@H](C)C[C@H](OC)[C@H]2O[C@@](O)(C(=O)C(=O)N3CCCC[C@H]3C(=O)O[C@H](/C(C)=C/[C@@H]3CC[C@@H](O)[C@H](OC)C3)[C@H](C)[C@@H](O)CC1=O)[C@H](C)C[C@@H]2OC [tacrolimus],0.97,1.42,2.56,1.67,1.14%
CC[C@]12CCCN3CCc4c(n(c5ccccc45)[C@@](O)(C(=O)OC)C1)[C@@H]32 [vincamine],0.28,2.12,0.98,-2.3,-1.71%
